Structures are written as SMILES. Screen size: about 410,000 compounds; about 18,000 (4.4%) were called active. Not shown: some 7% with an inconclusive outcome. This is one part of a sample in which actives are shown more often than they occur. No stated cut-off is given here; in the data, active means activity change below about -60%; inconclusive means no clear call, values can overlap the other calls; inactive means above about -39%.
On the % scale 0 is the no-effect control and ±100 the full control effect.

The assay in a line: qHTS Assay for inhibitors of the human cytomegalovirus (HCMV). The following applies: HFF cells, HCMV-luciferase reporter, 72 h; at 57.5 µM; active compounds read low. An outline of the steps:
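Two-dose cell screen: HFF monolayers treated with compounds and infected with luciferase-expressing HCMV at 1 PFU/cell, 72 h at 37C, then lysed for luciferase measurement.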
(qHTS replaces the single test concentration by a dilution series.)
In the case of `CC(Oc1ccc(Cl)cc1)C(=O)Nc1ncccn1` (stereo not drawn), the activity change, negative = inhibition was -1.17% (inactive).
Take `COc1ccc(-c2nc(C)c(CCNC(=O)c3ccc(C(F)(F)F)cc3)s2)cc1OC`: the activity change, negative = inhibition is 14.8% (inactive).
For `CC(C)C[C@H]1CN([C@@H](CC(C)C)CN2CCC[C@@H]2CN2C(=O)C(=O)NC[C@@H]2Cc2ccccc2)C(=O)C(=O)N1CCc1ccccc1` the value was -63.2% (active).
For `CCC(=O)c1cc(F)ccc1OCC(=O)Nc1ccc2c(c1)OCCO2`, the activity change, negative = inhibition was -17.8% (inactive).
For `CSc1ccccc1NC(=O)CCS(=O)(=O)c1nc(-c2cccs2)cc(C(F)(F)F)n1` the value was 3.11% (inactive).
Next, `COc1cc(C(=O)N(C)Cc2cccc(OC)c2OC)ccc1OCC(=O)Nc1cccc(C(F)(F)F)c1`: -86.1% (active).
For `CCc1ccc(NC(=O)c2sc3nc4c(cc3c2N)CN(CC)CC4)cc1` the value was -27.1% (inactive); for `O=C(Cc1ccc(NC(=O)C2CCCN(C(=O)C3CCCCC3)C2)cc1)Nc1cccc(C(=O)N2CCCCC2)c1` (stereo not drawn), 1.06% (inactive); for `COc1cccc(CNC(=O)C2CCCN(c3ncnc4c3nc3n4CCCCC3)C2)c1` (stereo not drawn), -15.7% (inactive).
Take `O=c1c2ccccc2[nH]c(=S)n1-c1cccc(Cl)c1`: the activity change, negative = inhibition is -21.9% (inactive).
For `Cc1cc(C)nc(S/C=C/C(=O)c2ccccc2)n1` the value was -90.7% (active); for `CC(=O)N1CCC(C(=O)OCc2ccc(Cl)cc2)(c2ccccc2)CC1`, 7.78% (inactive); for `COCCn1c(C)cc(C(=O)COC(=O)CNC(=O)c2ccco2)c1C`, 0% (inactive).
On to `CC(C)(C)NC(=O)/C(=C/c1cccnc1)NC(=O)c1ccco1`, for which the activity change, negative = inhibition is -61.3% (active).
For the compound `COc1cc(NC(=O)C2=CC(c3ccc(C)cc3)=NS(=O)(=O)N2C)cc(OC)c1OC`, the activity change, negative = inhibition was 8.94% (inactive).
For `Cc1cccc(-n2ncc(C(=O)N3CCN(c4ccc(Cl)cc4)CC3)c2C2CCN(C(=O)OC(C)(C)C)CC2)c1` the value was 0% (inactive); for `COc1ccc2c(c1)C(NS(=O)(=O)OCC(Cl)(Cl)Cl)CCC2` (stereo not drawn), -21% (inactive).
Consider `Cc1ccn(C(CC(=O)c2ccc(Br)cc2)C(=O)O)n1` (stereo not drawn), for which the activity change, negative = inhibition is 18.9% (inactive).
For `O=C(/C=C/c1ccccc1)Nc1cc(-c2nc3cc(Cl)ccc3o2)ccc1Cl` the value was 88.6% (inactive); for `CCOC(=O)c1cccc(NC(=O)C2CCN(c3ncnc4c3nc3n4CCCCC3)CC2)c1`, 4.29% (inactive).
For `COc1cc(C2OC(c3cc(OC)c(OC)c(OC)c3)C(C)C2C)cc(OC)c1OC` (stereo not drawn) the value was 54.8% (inactive); for `CC1COc2ccccc2N1S(=O)(=O)c1ccccc1` (stereo not drawn), -16.1% (inactive).
In the case of `CCOC(=O)c1cccc(NC(=O)c2cc(S(=O)(=O)N3CCCC(C)C3)cn2C)c1` (stereo not drawn), the activity change, negative = inhibition is -10.5% (inactive).
Next, `O=C1C(=O)N(CC2COc3ccccc3O2)c2ccccc21` (stereo not drawn): -62.4% (active); `O=C(c1ccco1)N1CCN(C(=O)C2c3ccccc3Oc3ccccc32)CC1`: -21.7% (inactive).
For `O=C(Nc1cccn(Cc2c(Cl)cccc2Cl)c1=O)c1ccc(Cl)cc1` the value was -83.3% (active).
Next, `CCn1cc(C(=O)N2CCN(c3cc(C)ccc3C)CC2)c(=O)c2cc(S(=O)(=O)N(C)C3CCCCC3)ccc21`: 10.1% (inactive); `CCc1ccccc1N1C(=O)CN(S(=O)(=O)CC)CC1(C)C(=O)NC1CCCCC1` (stereo not drawn): 0% (inactive).
On to `CNC(=O)/C(C#N)=C/c1c(F)cccc1Cl`, for which the activity change, negative = inhibition was -80.3% (active).
Next, `Cc1ccc(Cl)cc1NC(=O)C1CCN(S(C)(=O)=O)CC1`: 22% (inactive); `Cc1nnc(SCc2cc(=O)c3cc(F)ccc3[nH]2)n1C`: 17.7% (inactive); `OC(c1ccccc1)(c1ccccc1)C1CCN(CCCOc2ccccc2)CC1`: 2.18% (inactive).
Next, `CSc1ccc(CCNC(=O)C2CCN(c3nnc(-n4cccc4)s3)CC2)cc1`: -19.1% (inactive).
Next, `COc1ccc2c(c1)C(=C(C#N)C#N)C(=O)N2CCc1ccccc1`: 32.5% (inactive); `COc1ccc(CNC(=O)c2cc3cccc(OC)c3oc2=O)cc1`: -88.7% (active); `CC(C)CN1Cc2cc(N3CCCCC3)ccc2-n2nncc2C1`: 10.2% (inactive).
As to `O=C(NCc1ccccc1)C1=C[C@H](C2CC2)C[C@H](OCc2ccc(CO)cc2)O1`, the activity change, negative = inhibition is 7.43% (inactive).
Consider `CCOC(=O)c1c(NC(=O)c2cc(-c3ccc(Cl)cc3)on2)sc2c1CCCC2`, for which the activity change, negative = inhibition was 3.67% (inactive).
As for `O=C(CC1Oc2ccccc2NC1=O)NCc1ccc(F)cc1` (stereo not drawn), the activity change, negative = inhibition is -9.67% (inactive).
For `Cc1cccc(-n2ncc(Cl)c(Cl)c2=O)c1` the value was -104% (active); for `Cc1nc(-c2nnc(SCC(=O)Nc3cc(C(F)(F)F)cc(C(F)(F)F)c3)n2C)cs1`, 18.5% (inactive).
For `COc1ccc(CCNc2ncnc3c2cnn3-c2ccc(C)cc2)cc1` the value was -8.18% (inactive).
For `CC(=O)c1ccccc1NC(=O)COC(=O)C1COc2ccccc2O1` (stereo not drawn) the value was -15% (inactive).
As to `Cc1cc(Nc2ccc(Br)cc2F)n2ncnc2n1`, the activity change, negative = inhibition was 3.15% (inactive).
`O=c1ccc2c(-c3ccccc3S(=O)(=O)O)c3ccc(O)c(O)c3oc-2c1O`: the activity change, negative = inhibition was -91.7% (active).
Next, `O=C(NCc1nnnn1-c1ccc(Cl)cc1)c1ccc([N+](=O)[O-])o1`: -63.2% (active).
For `O=C1C(=O)N(c2ccccc2)c2ccccc21` the value was 43.2% (inactive); for `CCOC(=O)c1cnc2ccc(F)cc2c1Nc1ccc2c(c1)OCCO2`, -76.3% (active); for `Cc1cc2ccccc2n1CCNC(=O)c1ccc(F)cc1`, 0.319% (inactive).
For `COc1cc(NC(=O)c2nc3ccccc3nc2C)cc(OC)c1OC` the value was 22.8% (inactive); for `COc1cccc(N(C(=O)C2COc3ccccc3O2)C(C(=O)NC2CCCCC2)c2ccc(O)cc2)c1` (stereo not drawn), -15.7% (inactive); for `Cc1nn2c(=O)cc(COC(=O)c3ccccc3NC(=O)COc3ccccc3C)nc2s1`, 31.1% (inactive).
In the case of `Cc1ccccc1OCCC(=O)OCC(=O)NC(C)c1ccccc1` (stereo not drawn), the activity change, negative = inhibition is 145% (inactive).
For `CC(=O)/C(=N\Nc1ccc(Cl)cc1Cl)Sc1cccc2cccnc12` the value was -103% (active); for `CC(=O)C[C@@H](O)CC(=O)[C@H]1OC(=O)CCCCCCc2ccccc21`, 6.44% (inactive); for `Cc1cccc(OP(=O)(Nc2c(C)n(C)n(-c3ccccc3)c2=O)Oc2cccc(C)c2)c1`, -36.3% (inactive).
Next, `CC(=O)N1CCCc2cc(S(=O)(=O)N3CCC(C(=O)NCc4ccc(F)cc4)CC3)ccc21`: 7.04% (inactive).
Next, `O=c1[nH]c2ccccc2n1C1CCN(CCOc2ccccc2)CC1`: -29.7% (inactive); `O=c1oc2ccccc2cc1-c1cn(-c2ccccc2)c(=S)[nH]1`: -86.5% (active); `CC(=O)Nc1ccc(S(=O)(=O)NC2(C(F)(F)F)C(=O)NC(C)=C2C#N)cc1` (stereo not drawn): -29.9% (inactive).
`C=CCn1c(O)c(/C=N/N2CCOCC2)c(=O)[nH]c1=S`: the activity change, negative = inhibition was -8.35% (inactive).
For `O=C(NCc1ccccc1)C1=C[C@@H](C2CCCCC2)C[C@@H](OCc2ccc(CO)cc2)O1` the value was -86.3% (active); for `COc1cccc2cc(C(=O)NCc3ccc(C)cc3)c(=N)oc12`, -3.52% (inactive).
Next, `CCOC(=O)c1c(C)oc2nc(C)nc(N3CCN(c4ccc(OC)cc4)CC3)c12`: -14.4% (inactive); `COc1ccc(CNC(=O)c2ccc(NC(=O)N3CC4CCCN4c4ccccc43)cc2)cc1` (stereo not drawn): -1.77% (inactive).
With `Cc1ccc(CCNC(=O)C2CCN(c3nnc(-n4cccc4CNc4ccc(C)cc4)s3)CC2)cc1`, the activity change, negative = inhibition was -72.7% (active).
For `Cc1cccc(NC(=S)N2CCC(C(=O)c3ccc(F)cc3)CC2)c1` the value was 15% (inactive); for `Cn1cc(C(=O)c2ccc(Cl)cc2Cl)cc1C(=O)NN`, -23.5% (inactive); for `COC(=O)c1ccccc1NC(=O)c1cnn(-c2ccc(F)cc2)c1-n1cccc1`, -4.4% (inactive).
`CC(C)(C)[C@H]1C=C(C(=O)NCc2ccccc2)O[C@@H](OCc2ccc(CO)cc2)C1`: the activity change, negative = inhibition was -2.88% (inactive).
As for `C/C(CC(=O)NC(C)(C)C)=N\NC(=O)c1ccco1`, the activity change, negative = inhibition is 16.9% (inactive).
For `COc1ccccc1-c1cc2nc(C)c(CCC(=O)NC3CCCCC3)c(C)n2n1` the value was -7.07% (inactive).
For `Cc1cc(C)n(C(=O)c2ccc(C)c(S(=O)(=O)N3CCOCC3)c2)n1` the value was -11.1% (inactive); for `Cc1cc(Cl)c(S(=O)(=O)N(C)C)cc1OCC(N)=O`, 12.2% (inactive).
For `CCOC(=O)c1cccc(NC(=O)C2CCCN(S(=O)(=O)c3cnc[nH]3)C2)c1` (stereo not drawn) the value was -78.2% (active); for `COc1ccccc1CNC(=O)CCn1c(=O)c2ccccc2n(CC(=O)Nc2cccc(Cl)c2)c1=O`, -39.6% (inactive).
On to `Cc1nc2ccccc2nc1N/N=C/c1ccc(O)cc1O`, for which the activity change, negative = inhibition is -86.2% (active).
For `CCOC(=O)CN1C(=O)C(O)(CC(=O)c2ccccn2)c2ccccc21` (stereo not drawn) the value was 12.1% (inactive); for `COc1ccc(C(=O)Nc2cccc(C(=O)OCc3cc(=O)n4c5c(sc4n3)CCCC5)c2)cc1`, -36% (inactive).
For `Cc1cccc(NC(=O)C2CCN(S(=O)(=O)c3c(C)noc3/C=C/c3ccco3)CC2)c1` the value was -40% (inactive).
As to `Fc1ccccc1-c1noc2nc(OCc3ccc(OC(F)F)cc3)ccc12`, the activity change, negative = inhibition is 7.83% (inactive).
Turning to `O=C(C1CCC(Cn2c(=O)c3sccc3n(Cc3ccccc3F)c2=O)CC1)N1CCCCC1` (stereo not drawn), the activity change, negative = inhibition was 3.01% (inactive).
For `CCOc1ccc(CNC(=O)C2CCN(c3nnc(-n4cccc4CNc4ccc(C)cc4)s3)CC2)cc1OC` the value was -18.2% (inactive); for `COc1ccc(S(=O)(=O)N2CCOCC2)cc1NC(=O)CSc1ncnc2ccccc12`, -109% (active); for `CC1CC(C)CN(S(=O)(=O)c2ccc(C(=O)NN3CCOCC3)cc2)C1` (stereo not drawn), -27.9% (inactive).
`COC(=O)c1ccc(NC(=O)c2cccc3c2C(=O)N(C2CCCCC2)C3)cc1`: the activity change, negative = inhibition is 12.9% (inactive).
With `COc1cccc(NC(=O)CN(C)C(C)C(=O)Nc2ccc(C#N)cc2)c1` (stereo not drawn), the activity change, negative = inhibition was -15.8% (inactive).
Next, `Cc1cccc2cc3c(N)c(C(=O)N4CCCc5ccccc54)sc3nc12`: -66.1% (active).

The values are drawn from PubChem BioAssay AID1259415 (National Center for Advancing Translational Sciences (NCATS), 2018).
